# Bioassay records: PubChem, National Center for Advancing Translational Sciences (NCATS)
# TGFb inhibitor: TGF-b pathway inhibition. AID 588855. 1.2% of 410,000 active. Potency, µM (top dose mostly 46.1 µM), for the others: at the highest dose activity, negative = inhibition, actives largely listed as inhibitors. HepG2 CAGA-GFP TGF-b/SMAD3 reporter, GFP fluorescence, 18 h; TGF-beta stimulated, 500 pg/mL final; note: potency is the fitted concentration of half-maximal effect; % is set by controls: 0 for no effect and ±100 for the full control effect; nearly all actives have a fitted effect of over 65% in size
#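 Cell-based qHTS in HEPG2 carrying a CAGA-GFP Smad reporter; compounds added before 500 pg/mL final TGF-beta, 18 h incubation at 37 degrees C, GFP fluorescence quantified per cell by imaging cytometry.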
# DT40 TDP1 CPT: DT40-hTDP1 cell growth loss with CPT. chicken DT40 Tdp1-/-;hTDP1 cells + 20 nM CPT, ATP luminescence, 48 h. Potency, µM (series often up to 46.2 µM), for the others: at the highest dose activity change, negative = growth inhibition, usual class: inhibitors. 12% of 420,000 active. AID 686979; note: potency is the fitted concentration of half-maximal effect; % is set by controls: 0 for no effect and ±100 for the full control effect; nearly all actives have a fitted effect of over 55% in size
#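 Chicken DT40 Tdp1-/- cells stably complemented with human TDP1 were seeded at 400 cells/well in medium containing 20 nM camptothecin, exposed to pin-transferred compounds, and grown at 37 °C for at least 48 hr. Viability was read as ATP luminescence.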
# DT40 TDP1 no CPT: qHTS for Inhibitors of human tyrosyl-DNA phosphodiesterase 1 (TDP1): qHTS in cells in absence of CPT. DT40 Tdp1-/- hTDP1 cells, no CPT, ATP luminescence, 48 h. Potency, µM (doses to about 46.2 µM), for inactives: at the highest dose activity change, negative = growth inhibition, hits mostly inhibitors. 15% of 420,000 active. AID 686978, 2013; note: potency is the fitted concentration of half-maximal effect; % is set by controls: 0 for no effect and ±100 for the full control effect; nearly all actives have a fitted effect of over 55% in size
#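 Camptothecin absent (DMSO only). Human TDP1-complemented DT40 knockout cells, 400 cells/well, 37 °C for minimum 48 hr; ATP measured via CellTiter-Glo, 30 min dark incubation, luminescence.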
# HepG2 tox: kills HepG2 cells in TGF-b inhibitor counter-screen; Potency, µM (series often up to 46.1 µM), without a hit: at the top dose activity change, negative = cytotoxicity, most hits filed as cytotoxic; 0.76% of 410,000 active; AID 588856; HepG2 CAGA-GFP viability, ATP luminescence, 18 h; note: potency is the fitted concentration of half-maximal effect
#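 HepG2 CAGA-GFP cells (1000/well, DMEM with 1% FBS) received compound, then TGF-beta at 500 pg/mL final, and were incubated 18 hours at 37 degrees C. Viability was read by CellTiter-Glo luminescence. Media-only wells were set as complete cell-killing and DMSO as no toxicity.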
# TDP1 inh: TDP1 (human) enzyme inhibition; Q9NUW8; AID 485290; Potency, µM (top dose mostly 130 µM), without a hit: top-dose activity change, negative = inhibition, hits mostly inhibitors; 0.28% of 350,000 active; recombinant TDP1, AlphaScreen DNA substrate cleavage; note: potency is the fitted concentration of half-maximal effect; % is set by controls: 0 for no effect and ±100 for the full control effect; nearly all actives have a fitted effect of over 40% in size
# Target sequence (Q9NUW8 whole entry, looked up): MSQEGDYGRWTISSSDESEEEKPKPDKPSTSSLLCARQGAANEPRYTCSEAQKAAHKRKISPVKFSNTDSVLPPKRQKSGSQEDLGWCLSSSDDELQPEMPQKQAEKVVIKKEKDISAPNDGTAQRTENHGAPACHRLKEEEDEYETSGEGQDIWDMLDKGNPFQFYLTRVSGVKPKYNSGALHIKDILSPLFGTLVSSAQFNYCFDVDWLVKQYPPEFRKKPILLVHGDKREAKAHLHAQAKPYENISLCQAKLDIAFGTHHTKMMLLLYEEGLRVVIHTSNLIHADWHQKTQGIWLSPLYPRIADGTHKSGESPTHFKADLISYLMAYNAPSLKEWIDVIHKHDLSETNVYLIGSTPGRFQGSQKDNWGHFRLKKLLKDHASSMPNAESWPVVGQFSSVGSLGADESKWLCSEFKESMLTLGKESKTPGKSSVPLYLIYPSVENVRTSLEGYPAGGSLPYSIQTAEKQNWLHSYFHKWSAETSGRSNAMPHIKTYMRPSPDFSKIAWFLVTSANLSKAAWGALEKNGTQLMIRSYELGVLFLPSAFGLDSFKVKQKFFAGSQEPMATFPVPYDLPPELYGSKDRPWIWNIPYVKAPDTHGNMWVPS
#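 Compounds were preincubated with Tdp1 (1 nM final) for 15 min at room temperature before substrate (15 nM final) started a 5 min reaction; beads (10 ug/ml final) were then added for 10 min before AlphaScreen detection.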
# IL-1B inflam inh: inflammasome signaling inhibition, IL-1 beta readout; 4.7% of 360,000 active; activity change, % at 57.5 µM; THP-1 LPS/ATP IL-1B secretion, AlphaLISA, 16 h; active compounds read low; in the data active = activity change below about -50%; inconclusive = mostly about -30% to -49%; note: % is set by controls: 0 for no effect and ±100 for the full control effect
#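 Secreted IL-1B measured by AlphaLISA bead assay after 16 h compound exposure of THP-1 cells; compounds (final up to 57.5 uM) added 1 h before LPS (250 ng/mL) and ATP (1.25 mM) stimulation; lower signal means less secretion.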
# An asterisk follows results filed as active; ? = inconclusive; / = no result shown. Hits are enriched below; roughly 19% of the tested compounds scored in any of these assays. Unless noted, calls come from the whole dose curve; as a rule, active = well fitted curve in the direction sought with a large enough effect; inconclusive = small, poorly fitted or top-dose-only effect, or another doubt; inactive = no such curve, though single readings can be large; an effect the other way counts as inactive or inconclusive.
SMILES,TGFb inhibitor,DT40 TDP1 CPT,DT40 TDP1 no CPT,HepG2 tox,TDP1 inh,IL-1B inflam inh
COc1ccccc1Nc1nc(NCCCN(C)C)nc(N)c1[N+](=O)[O-],7%,-82%,?,-1%,-1%,-63*
O=C(CSc1ccc(F)cc1)Nc1ccc(N2CCOCC2)c(Cl)c1,-9%,-29%,?,0%,0%,0
Cc1cccc(C)c1-n1ncc(C(=O)NC2CCCC2)c1C1CCN(C(=O)OC(C)(C)C)CC1,-3%,?,?,-6%,0%,/
O=C(CCc1ccco1)CCc1ccco1,7%,-14%,-14%,15%,/,-12
COCCn1c(C)cc(O)c(C(c2cccc(F)c2)N2CCN(c3ccccc3)CC2)c1=O (configuration not stated),6%,-5%,5%,1%,-3%,/
O=C(CC12CC3CC(CC(C3)C1)C2)NCC(=O)OCc1cc(=O)oc2ccc3ccccc3c12,-10%,?,18µM*,7%,3%,-9
CC1CC(C)CN(C(=O)c2cc3cc(Br)cc(Br)c3o2)C1 (configuration not stated),-13%,-2%,?,-8%,-6%,-70*
Cc1nnc(N/N=C/c2cccc(OCc3ccc(Cl)c(Cl)c3)c2)n1N,22µM*,?,?,-104%,8%,-84*
CC(C)NC(=O)C1(C)CN(S(C)(=O)=O)CC(=O)N1Cc1cccc(F)c1 (configuration not stated),/,18%,17%,/,/,4
COc1ccc(Oc2ncc3nc(-c4cc(F)cc(F)c4)c(=O)n(CCC#N)c3n2)cc1,/,-26%,?,/,/,/
CCOC(=O)c1nn(-c2ccc(C)cc2)c(C)c1C(C)=O,4%,-3%,-1%,-14%,0%,-18
O=C(c1ccc(S(=O)(=O)Cc2cc(F)ccc2F)c([N+](=O)[O-])c1)N1CCOCC1,?,6.5µM*,7.3µM*,-83%,/,-100*
NC1=NC(c2cccc(Cl)c2)N(CCc2ccc(F)cc2)C(N)=N1 (configuration not stated),0%,?,23µM*,-19%,/,/
Cc1ccc(C(C(=O)Nc2ccc(C(C)C)cc2)N(C)C(=O)c2ccc(=O)[nH]c2)cc1 (configuration not stated),-13%,-10%,18µM*,-35%,0%,-15
O=C(COC(=O)c1ccc(-c2ccc([N+](=O)[O-])cc2)o1)NC(=O)NC1CCCCC1,-16%,?,?,-18%,5%,16
CCOC(=O)c1cc(-c2ccc(OC)cc2)n(CCC(=O)Nc2cccc(C(C)=O)c2)c1C,-5%,16µM*,15µM*,-23%,4%,/
Cc1cccc2cc(C(c3nnnn3Cc3ccccc3)N3CCCc4ccccc43)c(=O)[nH]c12 (configuration not stated),-1%,13µM*,16µM*,-3%,6%,46
CN(C)S(=O)(=O)c1ccc(C(=O)NC2CC(=O)N(c3ccc4c(c3)OCCO4)C2)cc1 (configuration not stated),1%,2%,-23%,3%,-5%,/
Cn1c2ccccc2c2cc(C(=O)NNC(=O)CCl)sc21,-21%,3.7µM*,9.2µM*,-28%,?,-133*
O=S1(=O)N=C(c2ccccc2)c2ccccc21,19%,-22%,-13%,-8%,/,22
COc1ccc(/C=C/C(=O)N2c3ccccc3Sc3ccc(C(F)(F)F)cc32)cc1,-13%,?,18µM*,1%,0%,-3
O=C(NCCCN1CCOCC1)c1ccc2c(=O)n(-c3ccc(F)c(Cl)c3)c(=S)[nH]c2c1,-2%,-5%,?,-13%,4%,27
C=CCOC(=O)NC(CC(=Nc1ccc(OC)cc1)C(=O)OC)c1ccccc1 (configuration not stated),/,/,/,/,9%,/
Cc1ccc(-n2ncc(C(=O)NCCCN3CCCCC3)c2C2CCN(C(=O)OC(C)(C)C)CC2)c(C)c1,?,?,?,-76%,5%,/
Cc1cc(Nc2cccc(Cl)c2)nc2ccc(NC(=O)c3cncc(Br)c3)cc12,?,4.6µM*,5.2µM*,-39%,5%,/
SMILES,TGFb inhibitor,DT40 TDP1 CPT,DT40 TDP1 no CPT,HepG2 tox,TDP1 inh,IL-1B inflam inh
C=CC[C@@](C(C)=O)(C(=O)OC)C(NC(=O)OC(C)(C)C)c1ccccc1 (some centres not stated),/,/,/,/,6%,/
CCOc1ccccc1NC(=O)CSC1=Nc2ccccc2C2=NC(CC(=O)NCc3ccc4c(c3)OCO4)C(=O)N12 (configuration not stated),?,?,23µM*,-9%,-2%,/
NC(=O)c1cc(-c2ccccc2)nc(N2CCOCC2)n1,11%,21µM*,12µM*,-56%,3%,-50*
Cc1cc(C)cc(OCc2cc(=O)n3cc(C)sc3n2)c1,9%,-3%,-4%,4%,4%,/
O=C1c2ccccc2-c2cccc(C(=O)N3CCCCC3)c21,7%,-6%,-9%,1%,9%,-19
O=C(CC(=O)c1ccccc1)Nc1ccccn1,1%,29%,2%,-10%,5%,5
COc1ccccc1NC(=O)N1CCN(c2cc(-c3ccccc3)nc3ncnn23)CC1,-20%,4.6µM*,4.1µM*,-21%,2%,?
Cc1nn(C)c(C)c1S(=O)(=O)N(CC(=O)NCCc1ccccc1)c1ccc(C(C)C)cc1,?,?,?,7%,1%,/
CC1Cc2ccccc2N1C(=S)NC(=O)c1ccc(Cl)cc1Cl (configuration not stated),?,?,10µM*,-6%,8%,22
CCc1nc2c(cnn2-c2ccc(Cl)cc2)c(=O)n1-c1ccc(OC)cc1,?,?,?,-26%,6%,?
O=C(C1CCN(S(=O)(=O)c2cccc3nsnc23)CC1)N1CCn2c1nc1ccccc12,-29%,?,16µM*,-8%,8%,17
COC(=O)CCCC(=O)N1CCCC(C(=O)c2ccc(-c3ccccc3)cc2)C1 (configuration not stated),-5%,?,?,-7%,/,9
CCCNC(=O)C1(C)CCN(C(=O)c2cccc(C#N)c2)C1 (configuration not stated),50%,-2%,1%,6%,/,182
COc1ccc(C(=O)Nc2nc(-c3nnn(-c4ccc(C(C)C)cc4)c3C)ns2)cc1,?,13µM*,16µM*,-49%,3%,/
O=C(NCC1OCCc2ccccc21)c1cc(COc2c(F)cccc2F)on1 (configuration not stated),1%,-9%,16µM*,-24%,0%,-7
C/C(=N\Nc1nc2ccccc2s1)c1cccs1,?,?,?,-25%,-2%,-83*
COc1ccc(NC(=O)c2cccc(OS(=O)(=O)N(C)C)c2)cc1,-6%,18µM*,5.2µM*,-3%,6%,-12
